Experimental data published in PubChem BioAssay (NCI).
This is part of a sample that, as a whole, favours compounds with a hit. Of some 79,000 tested, about 15% had one in any assay. A number with no mark means an inactive call. Activity calls are given as the source filed them. Rule as the data show it: active = growth inhibition above about 70%; inactive = the rest.

Assays:
[1] = NCI Yeast Anticancer Drug Screen. Data for the rad50 strain (AID 155);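 also: 0% = growth of vehicle-only cultures of the same strain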; conditions: S. cerevisiae rad50 strain growth inhibition; at 50.0 µM; hits give high values
Summary of the method: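 DNA repair mutant yeast, compound exposure, growth read-out; inhibition is taken relative to vehicle.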

[2] = NCI Yeast Anticancer Drug Screen. Data for the mec2-1 strain (AID 157); conditions: S. cerevisiae mec2-1 strain, at 50.0 µM, hits give high values
Summary of the method: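 mec2-1 yeast strain, carrying an alteration in DNA damage repair or cell cycle control, was exposed to compounds; growth inhibition was measured relative to vehicle-treated controls.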

[3] = NCI Yeast Anticancer Drug Screen. Data for the sgs1 mgt1 strain (AID 161);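 also: 0% = growth of cultures given vehicle only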; conditions: S. cerevisiae sgs1 mgt1 strain, at 50.0 µM, hits give high values
Summary of the method: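 Growth of a repair-deficient yeast mutant was monitored after compound treatment and expressed as inhibition relative to vehicle-treated cultures.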

[4] = NCI Yeast Anticancer Drug Screen. Data for the cln2 rad14 strain (AID 165);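 also: 0% = growth equal to vehicle treated cultures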; conditions: S. cerevisiae cln2 rad14 strain, at 50.0 µM, hits give high values
Summary of the method: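 Yeast carrying cln2 and rad14 alterations (cell cycle control and DNA damage repair) were exposed to compounds. Growth inhibition was measured against vehicle-treated controls.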

[5] = NCI Yeast Anticancer Drug Screen. Data for the bub3 strain (AID 167); conditions: S. cerevisiae bub3 mutant strain, at 50.0 µM, hits give high values
Summary of the method: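 In this screen, a yeast mutant lacking normal mitotic checkpoint function is challenged with compound. Relative growth versus vehicle gives the inhibition value.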

[6] = NCI Yeast Anticancer Drug Screen. Data for the mlh1 rad18 strain (AID 175); conditions: S. cerevisiae mlh1 rad18 strain growth inhibition; at 50.0 µM; hits give high values
Summary of the method: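 Growth inhibition of the yeast strain was measured after compound exposure and expressed relative to vehicle-treated controls. The strain carries defined defects in DNA damage repair.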

| Compound | growth inhibition [1] | growth inhibition [2] | growth inhibition [3] | growth inhibition [4] | growth inhibition [5] | growth inhibition [6] |
| --- | --- | --- | --- | --- | --- | --- |
| C/C(=N\N=P(c1ccccc1)(c1ccccc1)c1ccccc1)c1ccccc1 | 5.15% | -6.5% | 9.35% | -1.4% | 2.6% | -14.3% |
| CC#CCCC1CCCCNC1=O (stereo unspecified) | 0.8% | -16.9% | 27.1% | 12.1% | 26.5% | 3.7% |
| O=C1CCCS(=O)(=O)CCC1 | 7.4% | 11.5% | -8.2% | -3.5% | 0.9% | 54.1% |
| Cc1nc(-c2cc([N+](=O)[O-])cc([N+](=O)[O-])c2)oc1-c1ccccc1 | -15.2% | -1.95% | -7.35% | 13% | -3.25% | -3.4% |
| CCCCN(CCCC)CC1OCCO1 | -6.35% | -0.5% | -2.45% | -16.6% | 2.7% | -2.6% |
| COc1cc(/C=C2\N=C(C)N(n3c(-c4ccccc4)nc4ccccc4c3=O)C2=O)cc(OC)c1OC | -20.4% | 19.6% | 29.6% | 2.7% | 16.2% | 7.3% |
| Cc1nc(N/N=C/c2ccccc2Cl)[nH]c(=O)c1CCO | -18.9% | -2.8% | -17.4% | 12.2% | -30.2% | 4.15% |
| Cc1ccc(S(=O)(=O)N(CCCc2c(Cl)nc(N)nc2Cc2ccccc2)c2ccccc2)cc1 | -9.75% | -16.5% | -17.2% | -73.8% | -0.8% | -4.65% |
| Cc1ccc(N(CN2C(=O)CCC2=O)CS(=O)(=O)c2ccc(C)cc2)cc1 | -1.85% | -8.6% | -9.15% | 21.4% | -5.65% | 0.8% |
| C/C(=N\NC(=S)N1CCC(C)CC1)c1nccnc1C | 6.1% | 7.85% | 11.4% | 28.1% | 8.95% | 17.7% |
| COc1c2c(cc3c1C1(O)Cc4ccc5c(c4C[N+]1(C)CC3)OCO5)OCO2 (stereo unspecified) | 10.8% | 3.05% | -5.3% | -1.15% | -4.25% | -60.8% |
| COc1cccc(/S(C)=N/S(=O)(=O)c2ccc(C)cc2)c1 (stereo unspecified) | -11.2% | -7.15% | 2.8% | -6.65% | -8.65% | 8.5% |
| CCC(=O)[CH-]C(=O)CC.CCC(=O)[CH-]C(=O)CC.[Cu+2] | 10.9% | -1.9% | 10.2% | -39.4% | -17.6% | 0% |
| CCCc1sc(NC(C)=O)nc1-c1ccccc1 | 1.2% | 5.85% | 15.2% | 29.3% | -9.7% | 10.2% |
| CC(=O)Nc1ccc(/C=N/NC(=S)Nc2cccc3cccnc23)cc1 | -1.2% | 17.9% | -5% | 10.5% | 31.4% | -4.45% |
| COc1ccc(C(c2cc3c(cc2O)OCO3)N2CCN(C(c3cc4c(cc3O)OCO4)c3ccc(OC)cc3OC)CC2)c(OC)c1 (stereo unspecified) | -15.1% | 1.55% | 30.2% | 23.1% | -11.9% | 3.45% |
| CC1=C[P+](c2ccccc2)(c2ccccc2)C=C(C)O1 | 8.9% | 3.55% | 12.6% | 0.65% | 4.5% | 4.25% |
| Nc1nnc(-c2ccc(Br)cc2)o1 | 3.05% | -16.9% | -14.2% | -5% | -25.9% | 5% |
| O=Cc1cc(C=O)c2ccc(=O)[nH]c2n1 | 4.75% | 0.5% | -8.55% | 0.65% | -1.25% | -3.5% |
| CN(C)c1ncnc2c1cnn2C1OC(CO)C(O)C1O (stereo unspecified) | 5.85% | 14.2% | 17.3% | 15.2% | 19.6% | 30.7% |
| Cc1cc(Cl)ccc1OCC(=O)OCC(C)(C)[N+](=O)[O-] | 6.05% | 19.1% | 20.4% | -80.2% | 36.6% | 33.7% |

| Compound | growth inhibition [1] | growth inhibition [2] | growth inhibition [3] | growth inhibition [4] | growth inhibition [5] | growth inhibition [6] |
| --- | --- | --- | --- | --- | --- | --- |
| c1ccc2c(c1)cc1n2CCc2c-1[nH]c1ccccc21 | 26.2% | 18.6% | 4.2% | 18.1% | 19.9% | 20.9% |
| COc1ccc(F)cc1N | 2% | -17.8% | 5.15% | -7.35% | 11.8% | -18.7% |
| CCNC(=O)OCc1cc(Cl)cc(Cl)c1OC(=O)NCC | 99.5% (active) | 99.2% (active) | 99.7% (active) | 96.8% (active) | 98.5% (active) | 99.5% (active) |
| O=P1(C(c2ccccc2)c2ccccc2)OC2CC(Cl)CC(C2)O1 (stereo unspecified) | 4.9% | -1.85% | -6.9% | -46.8% | 0.25% | -11.9% |
| Nc1nc(SCC(=O)O)[nH]c(=O)c1N | -16.2% | 30.1% | -1.7% | 6.25% | -0.25% | 2.7% |
| CCCC1CCCCC1O (stereo unspecified) | -9.55% | -38.8% | -24.4% | 7.15% | -24.2% | -6.95% |
| O=C(C(c1ccccc1)c1ccccc1)N(CCO)c1ccccc1 | -12% | -28.6% | -4.2% | -9.5% | -4.6% | -0.65% |
| CCCC(=O)C(=O)CCC | -5.25% | -17.4% | 2.3% | -26.1% | -0.15% | -3.45% |
| COc1nc(N)c(C(=O)CCl)c(=O)n1C | 3.35% | -7.5% | 6.5% | 0.35% | -20.6% | 16.5% |
| c1ccc(Cc2cc(-c3cc(Cc4ccccc4)[nH]n3)n[nH]2)cc1 | 22.2% | 11.2% | 19.4% | 19.2% | 5.4% | 20.9% |
| CCOC(=O)C(CCC#N)(NC(C)=O)C(=O)OCC | 1.4% | -2.35% | 7.4% | -25.3% | 1.7% | -20.9% |
| COC(=O)NN(C(=O)OC)C12CCCCC1N(C(=O)OC)N(C(=O)OC)c1c2ccc2cc(OC)ccc12 (stereo unspecified) | 24.4% | -0.7% | 7.65% | -14.1% | 4.2% | 10.9% |
| Cc1cc2c(cc1Cl)SC(NNC(=O)c1ccccc1)=NS2(=O)=O | -44.9% | -31.7% | -43.8% | -42.2% | -31.1% | -38.2% |
| CCC(=O)c1cccc(-c2ccccc2)c1C | 7% | -13.5% | -2.5% | 4.25% | 11.7% | 11.5% |
| CCOC(=O)c1c(-c2ccc(Cl)cc2)c(C#N)c(=S)n(C2OC(COC(C)=O)C(OC(C)=O)C(OC(C)=O)C2OC(C)=O)c1-c1ccccc1 (stereo unspecified) | -1.45% | -3.9% | -6.8% | 25.9% | 17.9% | 4.7% |
| CCOC(=O)C1=C(C(C)=O)C(c2ccc(OC)c(OC)c2)C(C(C)=O)=C(C(=O)OCC)N1 | 35.5% | 12.9% | 8.9% | 35% | -4.95% | 8.55% |
| CCC(=O)n1cc2ccc([N+](=O)[O-])cc2n1 | 1.35% | 1.35% | -4% | -57.8% | 13.2% | -3.05% |
| N#C/C(=C\c1cccnc1)c1ccc(Br)cc1 | 59.4% | 36.4% | 41.8% | 14.3% | 43.5% | 70% (active) |
| Cc1ccccc1N1C(=O)/C(=C/c2ccc(N(CCC#N)CCC#N)cc2)N=C1c1cc([N+](=O)[O-])ccc1Cl | 4.65% | 1.7% | 26.1% | 7.1% | -1.7% | 6.2% |
| CCC(C)(C)c1ccc(OCCO)cc1 | -29.2% | -29.4% | -20.8% | -12.9% | -19.2% | -23.4% |
